Screens: PubChem, The Scripps Research Institute Molecular Screening Center
TEAD-YAP inh: TEAD-YAP interaction inhibition, primary screen, TEAD-YAP interaction inhibitor project, luminescence, HEK-TIYL cells. TEAD-Gal4/YAP UAS-luciferase luminescence. inhibition, % at 9.12 µM. 640,000 compounds, 1.4% hits; in the data active = inhibition above about 32%;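 also: 0% = median of test compound wells and 100% = reference inhibitor wells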
FBW7 act: FBW7 E3 ligase activators, primary screen, biochemical, AlphaScreen, human. 650,000 compounds, 0.13% hits. F-box/WD repeat-containing protein 7 (Homo sapiens), Q969H0. normalized activity (activation), % at 26.1 µM. AlphaScreen FBW7–phospho-cyclin E peptide binding, activator screen. AID 1259310, 2017; in the data active = normalized activity above about 1.9%;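 also: purified mutant Fbw7 with reduced substrate affinity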
Target sequence (Q969H0 whole entry, looked up): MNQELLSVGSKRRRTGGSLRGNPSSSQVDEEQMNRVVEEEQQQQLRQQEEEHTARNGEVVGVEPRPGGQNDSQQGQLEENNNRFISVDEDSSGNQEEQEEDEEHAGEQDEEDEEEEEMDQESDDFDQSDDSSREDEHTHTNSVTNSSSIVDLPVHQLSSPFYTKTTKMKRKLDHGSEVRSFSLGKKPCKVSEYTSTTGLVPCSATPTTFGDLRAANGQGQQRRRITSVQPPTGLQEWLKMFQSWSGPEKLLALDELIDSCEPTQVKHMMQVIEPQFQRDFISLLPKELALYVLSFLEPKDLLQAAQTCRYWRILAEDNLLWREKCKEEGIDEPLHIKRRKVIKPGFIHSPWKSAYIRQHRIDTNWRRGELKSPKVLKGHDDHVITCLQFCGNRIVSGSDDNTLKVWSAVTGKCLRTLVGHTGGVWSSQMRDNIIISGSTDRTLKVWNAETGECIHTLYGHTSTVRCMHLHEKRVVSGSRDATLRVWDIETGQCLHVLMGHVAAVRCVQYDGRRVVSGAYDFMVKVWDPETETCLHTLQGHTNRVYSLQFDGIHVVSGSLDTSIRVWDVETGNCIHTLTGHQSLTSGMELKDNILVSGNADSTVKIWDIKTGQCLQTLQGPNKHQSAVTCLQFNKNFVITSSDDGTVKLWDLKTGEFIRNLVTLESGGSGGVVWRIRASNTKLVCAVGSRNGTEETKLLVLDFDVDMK
GPR151 activ: activators of human GPR151, primary screen, cell-based, PathHunter beta-arrestin, luminescence | G-protein coupled receptor 151 (Homo sapiens), Q8TDV0 | PathHunter beta-arrestin GPR151 cells | activation, % at 11.2 µM | 650,000 compounds, 1% hits | AID 1508602, 2020; in the data active = activation above about 4.9%;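 also: 0% = median of compound wells and 100% = cells with positive control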
MITF primary: MITF inhibitors, primary screen, biochemical, AlphaScreen, human. inhibition, % at 2.6 µM. AlphaScreen MITF homodimerization, bead proximity signal. 650,000 compounds, 0.91% hits. AID 1259374, 2018. Microphthalmia-associated transcription factor (Homo sapiens), O75030; in the data active = inhibition above about 50%;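 also: 0% = vehicle wells with protein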
* hit, by the source's call. A selection: hits, their analogues and other compounds. The true share with any hit is near 3.4%.

SMILES	TEAD-YAP inh	FBW7 act	GPR151 activ	MITF primary
COc1ccc(NS(=O)(=O)c2ccc(Oc3ccccc3OC)cc2)cc1	33.2*	0.3	-0.3	6.8
CSc1ccc(CN2CCCC(CNC(=O)c3cccnc3)C2)cc1 (centres undefined)	-4.8	-0.1	-1.3	-2.9
Cc1cccc(N(C)c2ccnc3c(-c4ccc(N)cc4)cnn23)c1	55.6*	-0.4	-0.5	17.9
CC(C(=O)NC1CCCCC1)N(CCc1ccccc1)C(=O)c1snc(C(N)=O)c1N (centres undefined)	-4.2	0.1	0.7	4.9
O=C(N/N=C/c1ccc(/C=N/NC(=O)c2ccc(O)c(O)c2)cc1)c1ccc(O)c(O)c1	-6.3	-1.0	1.7	106.8*
COc1ccc(C(=O)Nn2c(SCc3ccc(F)cc3)nc3ccccc3c2=O)cc1	51.6*	0.0	2.6	-8.2
Cc1cc(C)nc(/N=C(\N)Nc2ccc(Oc3ccccc3)cc2)n1	32.3*	0.5	-0.4	2.9
COCCCNC(=O)CN1C(=O)COc2ccccc21	-3.8	-0.1	4.1	-0.9
CC(=O)NC(c1cccc([N+](=O)[O-])c1)c1ccc2cccnc2c1O (centres undefined)	82.7*	-2.0	-0.3	74.3*
O=C(OCC1OC(n2ccc(=O)[nH]c2=O)C(O)C1O)c1ccccc1 (centres undefined)	-3.1	0.0	-0.4	-3.8
CCOC(=O)N1CCC(N2CCOc3ccc(C(O)CCc4ccccc4)cc3C2)CC1 (centres undefined)	-15.6	-0.1	-0.6	-4.8
CCOc1ccc(NC(=O)c2ccc(F)c(S(=O)(=O)N(CC)CC)c2)cc1	36.8*	-0.1	0.0	-6.3
COc1ccc(/C=N/Nc2ccc3ccccc3n2)cc1	-38.8	-0.1	-0.6	-4.6
C/C=C/Cn1c(NC)nc2c1c(=O)[nH]c(=O)n2C	-12.1	1.4	-0.4	14.9
CC(=O)Nc1ccc(NC(=O)c2cnc(N3CCN(Cc4ccc5c(c4)OCO5)CC3)s2)cc1	42.4*	0.2	-0.8	7.6
Cn1c(SCC(N)=O)nnc1-c1cnccn1	-4.3	-0.2	0.8	8.0
CCc1ccc(-c2cn3ccccc3n2)cc1	69.5*	0.1	-6.2	2.3
CN(C)c1ccc(C(=C2C=CC(=[N+](C)C)C=C2)c2ccc(N(C)C)cc2)cc1	88.7*	-0.9	1.8	92.2*
CCCNc1nc(SC)nc2c1cnn2CCNC(=O)c1ccc(F)cc1	4.5	0.0	-0.4	1.4
Cc1ccccc1NC(=O)CSC1=C(C#N)C(c2ccco2)C2=C(CCCC2=O)N1 (centres undefined)	45.0*	0.1	0.3	12.5
COc1cccc(C2=CC(c3ccccc3F)n3nnnc3N2)c1 (centres undefined)	43.6*	0.2	0.7	14.8
COc1ccc(-c2nnc(Sc3ccc([N+](=O)[O-])cn3)n2-c2ccccc2)cc1OC	55.4*	0.0	-1.8	14.7
CCCCc1ccc(NC(=O)c2ccc(N(C)S(C)(=O)=O)cc2)cc1	34.9*	-0.1	0.5	-10.0
COc1ccc(C(C#N)Cc2cc(OC)c(OC)c(OC)c2)cc1OC (centres undefined)	-35.3	0.0	1.5	5.3
CCCCC(=O)NC(c1cccc([N+](=O)[O-])c1)c1ccc2cccnc2c1O (centres undefined)	87.6*	-0.6	-1.5	55.4*
SMILES	TEAD-YAP inh	FBW7 act	GPR151 activ	MITF primary
CCOc1ccc(-n2c(SCC(=O)O)nc3c(sc(=S)n3-c3ccc(C)c(C)c3)c2=O)cc1	-4.8	0.8	-1.7	19.7
Oc1cccc(-c2cnn3c(NCCc4ccccn4)ccnc23)c1	84.7*	-0.4	0.1	-12.7
Cc1ccc(-c2cn(-c3ccccc3)c3[n+]2CCCS3)cc1	68.2*	-0.1	0.1	16.1
CNC(=O)Cn1nc(C(=O)O)c2ccccc2c1=O	5.9	0.2	-1.2	-3.5
Cc1cnc(-c2ccc(C(=O)N3CCN(C)CC3)cc2)nc1NCCCN1CCCC1=O	4.8	0.1	-1.1	-4.4
CCOc1ccccc1N1CCN(Cc2cccc(OC)c2OC)CC1	7.6	0.0	0.9	23.4
CC(C)n1c(SCc2ccccc2Cl)nc2c1c(=O)[nH]c(=O)n2C	43.4*	0.3	1.4	3.8
COC(=O)CSc1nnc(-c2ccc(C)cc2)o1	0.9	0.0	-0.7	3.6
O=C(Nc1ccc(F)cc1)c1cnc(N2CCN(c3ccccn3)CC2)c2ccccc12	0.0	-0.1	-0.1	16.5
O=C(NCc1ccco1)c1cc2n(n1)C(C(F)(F)F)CC(c1ccc3c(c1)OCO3)N2 (centres undefined)	14.2	-0.1	1.5	5.5
O=C(c1cnn2c1NC(c1ccco1)CC2C(F)(F)F)N1CCN(Cc2ccccc2)CC1 (centres undefined)	44.8*	0.0	-1.1	28.0
COc1cccc(NC(=O)c2ccc(NCc3ccccc3Cl)c([N+](=O)[O-])c2)c1	51.6*	-0.1	-0.3	12.8
CCCCCCn1c(COC)nc2ccccc21	-6.2	-0.2	1.0	-3.6
Cc1ccc(-n2c(SCC(=O)NCc3ccccc3)nc3n[nH]c(C)c3c2=N)cc1C	41.3*	-0.1	0.2	2.4
COc1ccc(OC)c(CNc2ncc(-c3cccc(Br)c3)n2C)c1	43.0*	-0.3	-0.2	24.6
COc1ccc(C(=O)Nn2c(SCc3cccc([N+](=O)[O-])c3)nc3ccccc3c2=O)cc1	71.6*	-0.1	0.3	1.1
CCC(=O)/C=C1/Sc2ccc(OC)cc2N1CC	7.9	-0.1	-0.8	3.4
Cc1ccc(OCCn2cncn2)c([N+](=O)[O-])c1	-2.8	0.0	-0.3	-26.8
NC(=O)c1ccccc1Nc1cc(NC(=O)Cc2ccc(F)cc2)ncc1Cl	81.4*	-0.4	0.8	7.9
CC(C)C(=O)NCCc1nnc2n1CCN(C(=O)CSc1ccccc1)CC2	9.0	0.0	0.5	-6.1
Oc1ccc(CN2CCN(c3ccccc3F)CC2)c2cccnc12	-2.1	-0.6	0.6	19.6
CC(C)c1ccccc1OCC(=O)Nc1nccs1	4.1	-0.1	-0.7	-1.5
COc1cc(NC(=O)c2cccc(-c3cccc(C(C)=O)c3)n2)cc(OC)c1OC	36.2*	-0.2	2.1	-2.7
COC(=O)c1ccc(CSCC(=O)c2cc(C)n(CC3CCCO3)c2C)cc1 (centres undefined)	36.8*	-0.3	2.1	0.6
O=C(COC(=O)c1cccc(S(=O)(=O)N2CCCCC2)c1)NC(=O)NCc1ccco1	4.4	-0.1	0.6	6.7
Cc1ccc(NC(=O)CSc2nc3ccccc3c(=O)n2NC(=O)c2ccc(F)cc2)cc1	41.3*	0.6	-3.5	6.7
COC(=O)c1cc(C(=O)N2CCN(c3ccccc3OC)CC2)cc([N+](=O)[O-])c1	63.7*	-0.1	2.2	-11.3
COc1ccc(OC)c(CNS(=O)(=O)c2ccc3c(c2)oc(=O)n3C)c1	19.7	0.0	-0.6	2.1
